Assay outcomes deposited in PubChem by several laboratories.
ABCB6 inh 2 = ABCB6 transporter inhibitors, primary screen, K562-ABCB6 cells, flow cytometry, MLPCN library | ATP-binding cassette sub-family B member 6 (Homo sapiens), Q9NP58 | K562-ABCB6 porphyrin accumulation, 1 h; hits give low values | fluorescence ratio to DMSO, % at 10 µM | 0.19% of 360,000 active;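 active = fluorescence ratio to DMSO below 75%, the collection mean minus 3 SD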;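 note: signal is porphyrin accumulated inside mitochondria; 100% equals median channel fluorescence of DMSO control wells; lower ratio means ABCB6 inhibition with less porphyrin fluorescence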
Target sequence (Q9NP58 whole entry, looked up): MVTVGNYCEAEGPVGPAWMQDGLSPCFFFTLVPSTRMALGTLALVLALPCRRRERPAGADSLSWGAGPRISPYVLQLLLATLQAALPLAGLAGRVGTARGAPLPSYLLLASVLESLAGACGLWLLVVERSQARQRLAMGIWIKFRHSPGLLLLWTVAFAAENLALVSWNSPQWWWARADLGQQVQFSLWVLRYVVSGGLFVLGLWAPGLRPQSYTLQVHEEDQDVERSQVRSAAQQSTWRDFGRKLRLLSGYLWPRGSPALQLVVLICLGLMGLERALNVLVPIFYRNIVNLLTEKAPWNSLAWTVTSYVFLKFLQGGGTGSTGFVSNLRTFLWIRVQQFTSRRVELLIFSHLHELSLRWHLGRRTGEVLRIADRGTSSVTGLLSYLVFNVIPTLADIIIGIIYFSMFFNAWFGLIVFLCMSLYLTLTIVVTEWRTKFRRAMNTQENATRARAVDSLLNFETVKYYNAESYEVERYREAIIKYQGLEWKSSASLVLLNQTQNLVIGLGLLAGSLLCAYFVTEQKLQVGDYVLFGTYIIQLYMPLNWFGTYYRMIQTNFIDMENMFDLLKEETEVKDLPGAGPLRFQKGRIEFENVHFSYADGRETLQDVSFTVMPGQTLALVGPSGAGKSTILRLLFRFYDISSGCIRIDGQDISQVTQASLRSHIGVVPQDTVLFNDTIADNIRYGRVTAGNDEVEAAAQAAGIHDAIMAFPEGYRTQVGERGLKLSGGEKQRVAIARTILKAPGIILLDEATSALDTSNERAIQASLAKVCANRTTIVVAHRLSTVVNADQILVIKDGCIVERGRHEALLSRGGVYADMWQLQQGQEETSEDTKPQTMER
MsrA inhibitor = bovine MsrA enzyme inhibitors, primary screen, biochemical, absorbance, HTS | Methionine sulfoxide reductase A (Bos taurus) | purified bovine MsrA, absorbance read-out | inhibition, % at 15.5 µM | 0.75% of 360,000 active | AID 651718, 2012; in the data active = inhibition above about 4.5%;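 note: 0% = vehicle wells with enzyme and 100% = reference inhibitor wells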
SMARCA2 activ = SMARCA2 (BRM) function activators, primary screen, cell-based, luminescence, high throughput; MG213 cells, MMTV-luciferase reporter, dexamethasone, overnight; 1% of 370,000 active; activation, % at 9.1 µM; AID 652017, 2013; in the data active = activation above about 7.8%;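 note: 0% = vehicle wells and 100% = reference activator wells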
bovine MsrA act = bovine MsrA enzyme activators, primary screen, biochemical, absorbance, HTS; AID 602163, 2012; purified bovine MsrA, absorbance read-out; 0.3% of 360,000 active; activation, % at 10.6 µM; in the data active = activation above about 7.5%;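 note: 0% = vehicle and 100% = reference activator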
ABCB6 inh CP1 = ABCB6 transporter inhibitors, confirmation, K562-ABCB6 cells, flow cytometry, cherry pick 1; shares compounds with ABCB6 inh 2; K562-ABCB6 porphyrin accumulation, 1 h; hits give low values; ratio response (% of DMSO), % at 10 µM; 700 tested, under 10 active; AID 602430, 2012;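 active = repeat-averaged ratio response below 75% of DMSO, the collection mean minus 3 SD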;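 note: median porphyrin fluorescence at 575 nm with 488 nm excitation from mitochondria; lower ratio means less porphyrin signal so ABCB6 inhibition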
* marks the source's active call; other numbers are inactive results; x = no result shown. An excerpt weighted towards active compounds, which were near 2.1% of everything screened.

SMILES | ABCB6 inh 2 | MsrA inhibitor | SMARCA2 activ | bovine MsrA act | others
O=C(Nc1nc2c(cc3c4c(cccc42)CC3)s1)c1ccccc1Cl | 97.0 | 4.6* | 0.3 | -11.6
COc1ccc(Cn2c(SCc3cc(C)ccc3C)nc3cc(OC)c(OC)cc3c2=N)cc1 | 97.0 | 0.3 | -2.8 | -1.6
CCC1CCCCN1S(=O)(=O)c1ccc(NC(=O)c2nc(S(C)(=O)=O)ncc2Cl)cc1 (centres undefined) | 62.0* | 2.1 | -8.2 | -3.0
Cc1cccc(CCNC(=O)c2ccc(Sc3ccccc3Cl)c([N+](=O)[O-])c2)c1 | x | x | 4.0 | x
CC1(C(=O)NS(=O)(=O)c2cccc(F)c2)CCN1C(=O)Cc1ccccc1 (centres undefined) | 92.0 | -0.8 | -0.9 | -2.2
O=C(N/N=C/c1cc(Br)c(Br)s1)c1ccncc1 | 100.0 | 2.3 | -1.1 | -4.9
COc1ccccc1Cn1nnc2c(=O)[nH]c(C3CCN(C(=O)c4ccc(C)cc4)CC3)nc21 | 112.0 | 1.4 | 1.6 | 0.2 | ABCB6 inh CP1=100.0
COCc1nnc(NC(=O)c2cccc(NC(=O)C(C)C)c2)s1 | 105.0 | 0.0 | -0.3 | -1.6
COc1ccccc1C(=O)Nc1cc(-c2ccc(C)cc2)no1 | 69.0* | 0.5 | 2.9 | -0.6 | ABCB6 inh CP1=97.0
CC(N)c1csc(Nc2ccc(C(=O)NCCO)cc2)n1 (centres undefined) | 99.0 | 2.7 | -0.4 | -0.3
O=C(Nc1cccnc1)C1Cc2c(-c3ccco3)ccnc2O1 (centres undefined) | 74.0* | -0.2 | -0.8 | -3.4 | ABCB6 inh CP1=97.0
COc1ccc(C(=O)C2CCCN(C(=O)c3cccs3)C2)cc1F (centres undefined) | 71.0* | 0.4 | -2.4 | -10.2 | ABCB6 inh CP1=99.0
CC(=O)Oc1cccc(/C=C2\Sc3ccccc3C2=O)c1 | 72.0* | -0.5 | -4.8 | -10.3 | ABCB6 inh CP1=96.0
COc1ccc(/C=N/NC(=O)Cc2ccc(Cl)cc2)cc1OC | 101.0 | 0.1 | -0.2 | -4.8
CNC[C@@H]1OCc2ccccc2-c2c(n(C)c3ccccc23)C(=O)N([C@@H](C)CO)C[C@@H]1C | x | 2.4 | -3.4 | x
c1ccc(COc2cccc(-c3cc4nc(NCc5ccc6c(c5)OCO6)ccn4n3)c2)cc1 | 68.0* | 0.3 | -0.1 | 0.0 | ABCB6 inh CP1=97.0
Cc1ccc(-n2c(C(C)n3nc(C)c([N+](=O)[O-])c3C)n[nH]c2=S)cc1 (centres undefined) | 61.0* | -0.2 | -4.2 | 0.7 | ABCB6 inh CP1=98.0
O=C(NCCc1c[nH]c2ccccc12)OCc1cn(Cc2cccc(F)c2F)nn1 | x | x | -3.0 | x
O=[N+]([O-])c1ccc(NCCCN2CCC(C(O)(c3ccccc3)c3ccccc3)CC2)cc1 | x | x | -4.6 | x
CCCCOCCCNC(=O)C[C@@H]1C(=O)N2CCCC3=C2[C@@]1(C(=O)OC)CCCC3 | x | x | -2.5 | x
Cc1nc(SCCc2ccccc2)[nH]c(=O)c1C | 96.0 | x | x | -3.6
CCOC(=O)CCCNc1ccc([N+](=O)[O-])cc1[N+](=O)[O-] | 100.0 | 1.0 | -1.4 | -14.0
COc1cccc2cc(-c3ccccc3)oc12 | 96.0 | -1.5 | 4.0 | -0.8
COc1ccc(-c2cnn3c(N)c(S(=O)(=O)C(C)(C)C)cnc23)cc1 | 68.0* | -1.1 | -1.7 | -2.6 | ABCB6 inh CP1=97.0
Cc1cc(NC(=O)c2cccc(S(=O)(=O)N3CCCCCC3)c2)no1 | 70.0* | -1.0 | -3.8 | -8.1 | ABCB6 inh CP1=99.0
SMILES | ABCB6 inh 2 | MsrA inhibitor | SMARCA2 activ | bovine MsrA act | others
COc1ccc(CCNC(=O)Nc2ccc3c(c2)[C@@]2(CC(=O)N(CC(C)C)C2c2ccccc2)C(=O)N3C)cc1OC (some centres undefined) | x | x | -1.8 | x
O=C(Nc1cccc(Cl)c1)NC1CCN(C2CCCCC2)C1 (centres undefined) | 47.0* | -1.8 | -2.4 | -2.3 | ABCB6 inh CP1=100.0
CCSc1nc(C)c(C)c(=O)[nH]1 | 72.0* | -0.1 | -0.8 | -1.7 | ABCB6 inh CP1=98.0
CC(=O)CNc1ccc(S(=O)(=O)N/N=C/c2ccccc2)cc1 | 93.0 | 0.9 | -5.5 | -7.7
O=C1Nc2ccccc2N(C(=O)c2ccc3ccccc3c2)C1c1nc2ccccc2[nH]1 (centres undefined) | 94.0 | 2.8 | 5.1 | -0.5
CCOC(=O)[C@H]1[C@H]2COc3cc(OC)ccc3[C@@H]2N2C(=O)N(c3cccc(F)c3)C(=O)[C@@]12C | 99.0 | -0.2 | -0.9 | 5.1
CCOC(=O)N1CCC(Nc2c(Nc3cccc(CC)c3)c(=O)c2=O)CC1 | 99.0 | 4.6* | -4.1 | -2.9
CC(C)c1ccc(OCC(=O)Nc2ccc(OC(F)(F)F)cc2)cc1 | 63.0* | 0.0 | 2.4 | -3.0 | ABCB6 inh CP1=99.0
COC(=O)[C@]12C[C@H](CC(=O)NCCCCc3ccccc3)C(=O)N(Cc3cccc4ccccc34)C1=C[C@H](COCc1ccccc1)O[C@@H]2C | x | x | -3.6 | x
